# This is a sample that favours compounds with a hit; in the whole collection about 4% have one here.
# TROY signal inh: inhibitors of TROY-dependent NF-kB signaling | Q293 LMP1-TROYcd NF-kB luciferase reporter, 4 h | inhibition, % at 10 µM | 360,000 compounds, 0.98% hits;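 active means compounds whose plate-normalised and pattern-corrected inhibition of the luciferase reporter signal at the single screening dose is 50% or more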
# TWEAK Fn14 block: blocks TWEAK-Fn14 interaction in a reporter cell assay | TWEAK-stimulated Fn14 reporter cells, luciferase luminescence, 8 h | inhibition, % at 10 µM | 360,000 compounds, 2% hits | AID 1159606; in the data active means inhibition above about 50%
# CF NFkB inh: inhibitors of cystic fibrosis induced NF-kB. AID 588850. inhibition, % at 5 µM. KKLEB NF-kB-GFP reporter, PAF-induced, GFP fluorescence overnight. 360,000 compounds, 0.86% hits;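 active means at least 50% inhibition at 5 µM, scaled per plate between neutral and stimulator controls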;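 further: PAF is a Pseudomonas aeruginosa culture filtrate used as stimulus; plate controls were PAF-stimulated DMSO wells for no effect and unstimulated DMSO wells for full effect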
# KKLEB tox: counter-screen for CF NF-kB inhibitors: cytotoxicity | KKLEB CF airway cells viability, ATPlite luminescence, overnight; hits give low values; cells stimulated with P. aeruginosa culture filtrate | activity change (cytotoxicity), % at 5 µM | 360,000 compounds, 0.36% hits;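 active means corrected activity change at or below -50% at 5 µM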
# Peg3 promoter: Peg3 promoter activity inhibition. HeLa PEG-Prom luciferase reporter, luminescence, overnight. inhibition, % at 20 µM. 360,000 compounds, 1.7% hits;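 active means inhibition of at least 50% at 20 µM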
# HIF-2a inh: inhibitors of HIF-2a | inhibition, % at 18.8 µM | 786-0 RCC cells HIF-2a reporter, luciferase luminescence, overnight | AID 624352 | 360,000 compounds, 0.72% hits;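 active means inhibition of the luminescence signal of 40% or more relative to plate controls, in a single-dose primary screen at 18.75 µM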
# An asterisk follows results filed as active; x = no result given.
SMILES,TROY signal inh,TWEAK Fn14 block,CF NFkB inh,KKLEB tox,Peg3 promoter,HIF-2a inh
COc1ccc(NC(=O)CSc2nc3c(sc4ccccc43)c(=O)n2CCCN2CCCC2)cc1,-42.0,-18.5,-3.0,-6.5,69.1*,-18.1
CC1C(=O)N(Cc2cn(Cc3ccco3)nn2)CCS(=O)(=O)N1Cc1ccc(-c2ccncc2)cc1 (stereo not drawn),-10.9,7.9,-17.1,8.4,-7.2,14.1
CCCn1c(=N)n(CC(=O)c2ccc([N+](=O)[O-])cc2)c2ccccc21,10.3,-21.9,-21.4,-3.4,59.6*,-65.2
COc1ccc(S(=O)(=O)Cc2ccc(C(=O)NCc3ccccc3)o2)cc1,5.5,5.6,-11.4,5.9,-4.2,1.8
COc1ccc(CCNC(=O)c2ccc(Cl)c(S(=O)(=O)N(C)c3ccccc3)c2)cc1,52.6*,57.9*,-9.2,12.4,15.1,22.6
COc1cccc(Oc2ccc(S(=O)(=O)N3CCOCC3)cc2[N+](=O)[O-])c1,-7.6,-0.5,16.7,-0.3,7.8,0.5
Cc1ccc(CNC(=O)c2cc3c(C)nc4ccccc4c3o2)cc1,39.5,61.1*,-42.1,2.9,12.5,-0.3
CCc1nc2c(OCc3ccccc3C)cccn2c1N(C)C(=O)c1ccc(C)cc1,19.5,12.0,0.9,-8.0,10.1,8.8
O=C(c1ccccc1)c1nn(-c2ccccc2)c(=O)cc1-c1ccccc1,3.5,8.7,-4.5,-4.9,13.3,-6.5
CN(C(=O)C1CCCN1S(=O)(=O)c1ccc(Cl)cc1)c1ccccc1 (stereo not drawn),14.0,6.6,-32.3,14.1,10.5,8.3
COc1ccc(-c2csc(N(Cc3ccccc3)C(=O)COc3ccc(Cl)cc3)n2)cc1,-7.7,-7.6,20.5,-26.1,70.4*,7.8
CCCn1cnc2cc(NCc3cccc(OC)c3)ccc21,65.8*,73.1*,5.4,-11.8,-141.0,-162.4
COC(=O)c1ccccc1OCCCOc1ccc(C=O)cc1OC,33.7,53.2*,-9.6,0.7,-129.5,-126.5
COc1ccccc1C(CCNCc1ccccc1)c1ccc(OC(C)C)cc1 (stereo not drawn),-13.1,-3.9,4.1,-3.0,100.5*,24.8
COc1ccc(/C=N/NC(=O)c2cc(-c3ccc4c(c3)OCO4)n[nH]2)cc1OC,-28.1,52.4*,24.4,-13.5,-10.4,-16.9
COC(=O)Cc1[nH]n(-c2nc3ccccc3s2)c(=O)c1C(C)=O,20.6,38.4,0.1,-0.1,-7.3,-49.0
COc1cc(N/N=C/c2ccccc2O)ncn1,-56.5,5.1,-36.4,6.2,-62.6,-217.7
COc1ccc(/C=C2\CCc3ccccc3C2=O)cc1O,30.5,73.5*,22.9,-24.7,-211.0,-133.4
Cc1nnc(SCC(=O)Nc2ccc([N+](=O)[O-])cc2)n1C,1.6,-23.2,-4.5,6.9,4.7,16.3
Cc1cccc(CSc2nnc(CCCCCNC(=O)OC(C)(C)C)o2)c1,72.0*,6.1,3.8,8.4,8.5,26.1
C/C(=N/NC(=O)c1cc(C(C)C)[nH]n1)c1cccs1,-35.0,52.0*,6.3,-6.5,-35.1,-32.8
CCOc1ccc(-c2ccc(SCC)nn2)cc1,-7.7,63.6*,-2.2,-21.8,-90.8,-71.7
CCOc1cccc(NC(=O)Cc2cccs2)c1,x,109.7*,-10.4,8.4,-35.2,-59.8
COC(=O)C1=C(C(=O)OC)[C@@H]2N(C)c3ccc(OC)cc3[C@@]23C[C@@H](C(=O)OC)N(C(=O)c2cccs2)C3=N1,6.5,30.2,54.4*,0.1,19.4,5.5
Cc1ccc(/C=C2\C(=O)ON=C2c2ccccc2)o1,16.1,6.2,11.1,-13.0,7.8,5.5
SMILES,TROY signal inh,TWEAK Fn14 block,CF NFkB inh,KKLEB tox,Peg3 promoter,HIF-2a inh
O=C(CC1(O)C(=O)N(CCc2ccccc2)c2ccccc21)c1ccco1 (stereo not drawn),x,86.3*,12.4,2.1,-18.0,3.6
O=C(Nc1ccc([N+](=O)[O-])cc1)Nc1ccc(N2CCOCC2)c2nonc12,68.8*,5.8,10.5,-19.7,62.2*,-32.4
COc1ccc2cc(C3CC=C(COC(C)=O)CN3S(=O)(=O)c3ccccc3[N+](=O)[O-])n(C(=O)OC(C)(C)C)c2c1 (stereo not drawn),x,x,x,x,x,0.5
O=C(CSCc1ccccc1)NNC(=S)Nc1cccc(Cl)c1Cl,x,63.6*,3.9,8.8,-58.6,-54.5
Cn1nc(-c2ccc(Cl)cc2)c2cc(C(=O)N3CCN(c4ccccn4)CC3)sc21,51.6*,78.6*,-64.0,7.1,36.0,2.6
O=C(O)c1ccc(-n2cccc2/C=C2/NC(=O)N(c3ccccc3)C2=O)cc1,68.3*,-17.6,8.2,0.8,-3.7,10.2
COc1ccc(-c2noc(N3CCC(C(=O)N(C)c4ccccc4)CC3)n2)cc1,-0.5,-2.2,-3.5,13.1,-14.5,-37.1
O=C1CCC(C(=O)N2CCCO2)CN1Cc1cccc(C(F)(F)F)c1 (stereo not drawn),-46.5,-1.4,1.5,6.3,-103.2,-94.0
Clc1ccc(-c2nc3nc4ccccc4nc3n2Cc2ccco2)cc1,-5.3,59.1*,-2.4,8.3,-198.4,-164.9
COc1ccc(-c2csc(-c3ccccc3)n2)c(OC)c1,-11.0,56.4*,-18.9,-1.7,-320.3,-283.9
CCOc1cccc(CNc2nnnn2C)c1,4.9,-15.1,1.5,2.9,-4.5,14.5
CNC(=S)NNC(=O)CSCc1c(Cl)cccc1Cl,-1.6,-1.5,6.4,-14.2,18.4,24.8
O=C(CNC(=O)c1ccccc1)N/N=C/C=C/c1ccccc1,-9.2,6.9,23.6,-28.9,20.4,-4.4
COc1ccccc1NC(=O)/C(=C\c1cccnc1)NC(=O)c1ccc(C)cc1,4.2,61.0*,-12.6,0.1,12.9,14.2
O=C(CC1C[C@H](C(=O)N2CCCCC2)[C@@]2(CCc3ccccc3)c3[nH]c4ccccc4c3CCN2C1=O)NCCc1ccccn1 (stereo partly drawn),6.5,18.7,17.2,8.1,7.6,-0.1
Cc1nn(-c2ccccc2)c(C)c1/C=N/n1c(-c2ccc(Cl)cc2)n[nH]c1=S,11.8,-23.1,17.2,2.8,52.7*,8.4
COc1ccc([C@@H]2C[C@H]3CN(c4ccccc4)C(=O)[C@]34CCCN24)c(OC)c1OC,6.5,-10.4,5.1,-7.6,-1.6,18.9
O=C(NC(=S)Nc1nc2ccccc2s1)c1ccco1,11.0,28.5,-27.4,-10.3,-274.5,-215.0
CC(C)(C)C(=O)CN1C2=NCCCN2c2ccccc21,-9.2,-3.0,-8.0,6.0,-2.9,9.8
CC(=O)c1ccc(OC2(C)CCN(Cc3ccc4ccccc4c3)C2)cc1 (stereo not drawn),-4.3,-26.3,-8.9,-10.9,-4.6,-0.8
CCn1cnc2cc(NCc3ccc(N(C)C)cc3)ccc21,67.2*,65.2*,-8.2,-0.3,-17.0,-185.8
O=C(Nc1ccccc1C(=O)Nc1ccccn1)c1cc(F)c(F)cc1Cl,8.0,-0.2,0.3,4.4,14.2,17.0

# Screening results as filed in PubChem.
